Source: PubChem BioAssay
Only some compounds are listed: those with a hit (about 3.5% of all), similar ones and a draw of the others.
FBW7 activator – FBW7 E3 ligase activators, primary screen, biochemical, AlphaScreen, human | F-box/WD repeat-containing protein 7 (Homo sapiens), Q969H0 | AlphaScreen FBW7–phospho-cyclin E peptide binding, activator screen | normalized activity (activation), % at 26.1 µM | 650,000 tested, 0.13% active; in the data active means normalized activity above about 1.9%;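 further: purified mutant Fbw7 with reduced substrate affinity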
TEAD-YAP block – TEAD-YAP interaction inhibition, primary screen, TEAD-YAP interaction inhibitor project, luminescence, HEK-TIYL cells; TEAD-Gal4/YAP UAS-luciferase luminescence; inhibition, % at 9.12 µM; 640,000 tested, 1.4% active; AID 1259422, 2018; in the data active means inhibition above about 32%
GPR151 activ – activators of human GPR151, primary screen, cell-based, PathHunter beta-arrestin, luminescence | 650,000 tested, 1% active | PathHunter beta-arrestin GPR151 cells | G-protein coupled receptor 151 (Homo sapiens), Q8TDV0 | activation, % at 11.2 µM; in the data active means activation above about 4.9%
Target sequence (Q8TDV0 whole entry, looked up): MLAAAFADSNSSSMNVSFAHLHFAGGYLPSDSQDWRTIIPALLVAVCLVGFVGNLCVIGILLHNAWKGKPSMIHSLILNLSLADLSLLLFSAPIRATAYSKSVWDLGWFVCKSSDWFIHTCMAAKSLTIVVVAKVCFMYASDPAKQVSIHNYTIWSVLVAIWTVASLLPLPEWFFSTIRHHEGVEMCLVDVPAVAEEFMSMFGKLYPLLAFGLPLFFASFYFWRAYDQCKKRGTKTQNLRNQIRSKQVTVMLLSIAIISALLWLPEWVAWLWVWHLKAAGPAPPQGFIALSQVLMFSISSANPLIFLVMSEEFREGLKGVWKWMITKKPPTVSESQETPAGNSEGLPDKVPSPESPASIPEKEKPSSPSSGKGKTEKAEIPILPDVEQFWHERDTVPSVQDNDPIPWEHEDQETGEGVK
MITF inh – MITF inhibitors, primary screen, biochemical, AlphaScreen, human; inhibition, % at 2.6 µM; 650,000 tested, 0.91% active; Microphthalmia-associated transcription factor (Homo sapiens), O75030; AlphaScreen MITF homodimerization, bead proximity signal; in the data active means inhibition above about 50%
A number is an active result; n = inactive.

SMILES | FBW7 activator | TEAD-YAP block | GPR151 activ | MITF inh
O=C(CCCCC(=O)NNC(=O)CCc1ccccc1)NNC(=O)CCc1ccccc1 | 2.3 | n | n | n
O=C1NC2(CCN(C(=O)c3csc4c3CCCC4)CC2)Nc2ccccc21 | n | 40 | n | n
c1cncc(CNc2nc(Nc3ccc4ncccc4c3)nc3c2ncn3-c2ccsc2)c1 | n | 33.2 | n | n
C/C=C/COC(=O)c1[nH]c2c(c1C)C(=O)CC(c1cccs1)C2 (stereo unspecified) | n | 42.5 | n | n
O=C(Nc1ccc(-c2nc3ccccc3o2)cc1)C1CCN(C(=O)C2CCCC2)CC1 | n | n | n | 52
CC(C)C1=NN2C(=N)/C(=C/c3ccc(N(C)C)cc3)C(=O)N=C2S1 | n | n | n | n
C/C(=N\NC(=O)c1cc(-c2ccccc2Cl)n[nH]1)c1ccc(O)cc1 | n | n | n | n
O=C(NCc1nc2ccccc2[nH]1)c1ccnc(-c2ccc(N3CCOCC3)nc2)c1 | n | 32 | n | n
CC(C)N1CCC(=NNc2ccc(S(=O)(=O)N3CCOCC3)cc2[N+](=O)[O-])CC1 | n | n | n | n
CCOc1ccc(-n2c(-c3ccccc3)c[n+]3c2CCC3)cc1 | n | 49 | n | n
CC(C)c1ccc(OCc2cccc(C(=O)NCCN(C)C)c2)cc1 | n | 85.6 | n | n
FC(F)(F)c1cccc(-c2cnc3ccc(NCCc4cccnc4)nn23)c1 | n | 36.7 | n | n
Cc1ccc(-c2cc(-c3ccccc3)c(C#N)c(SCC(O)CS(=O)Cc3ccccc3)n2)cc1 (stereo unspecified) | n | n | n | n
Cc1ccccc1-c1nc(-c2ccc(Br)cc2)no1 | n | n | n | n
CCOC(=O)c1c(NC(=O)c2ccc(S(=O)(=O)N3CCN(C(=O)OCC)CC3)cc2)sc2c1CCC(C)C2 (stereo unspecified) | n | n | n | n
COc1ccc(NC(=S)NCC(c2cccnc2)N(C)C)cc1 (stereo unspecified) | n | n | n | n
O=C(CSc1nc2ccccc2c2nc(-c3ccccc3)nn12)c1ccc(O)c(O)c1 | n | 44 | n | n
COc1ccc(CNCc2cccc(C(F)(F)F)c2)c(OC)c1 | n | n | n | n
Cc1ccc(C(=O)Nc2cccc(C(=O)O)c2)cc1S(=O)(=O)NCc1ccccc1 | n | n | n | n
CCOc1ccccc1N1CCN(Cc2cc(OC)c(OC)c(OC)c2)CC1 | n | 41 | n | n
O=C1CC(N2CCN(C(c3ccccc3)c3ccccc3)CC2)C(=O)N1c1cccc2ccccc12 (stereo unspecified) | n | n | n | n
CCOc1ccccc1OCCN1CC(C)OC(C)C1 (stereo unspecified) | n | n | n | n
CCOC(=O)c1csc2c1CCC/C2=N\O | n | 48 | n | n
CC(C)C(NS(=O)(=O)c1cccs1)C(=O)NCc1ccc(F)cc1 (stereo unspecified) | n | n | n | n
O=C(COc1cccc2ccccc12)Nc1ccncc1 | n | 40 | n | n
SMILES | FBW7 activator | TEAD-YAP block | GPR151 activ | MITF inh
CC(=O)N(C1=C(N2CCCC2)C(=O)c2ccccc2C1=O)c1ccc(Cl)c(Cl)c1 | n | n | n | n
CCOC(=O)N1CCc2c(sc(NC(=O)c3ccccc3Br)c2C#N)C1 | n | 53 | n | n
CC(C)Nc1cc(N(C)C)c2noc3c2c1C(=O)c1ccccc1-3 | n | n | n | 50.7
N#Cc1cc(-c2ccnc(Nc3ccc(-n4cnc(-c5ccccn5)n4)cc3)n2)cc(N2CCCC(O)C2)c1 (stereo unspecified) | n | 50.4 | n | n
Cc1cc(Nc2ccc(N3CCOCC3)cc2)nc(N2CCc3ccccc3C2)n1 | n | 41 | n | n
[O-][n+]1onc2cc(Cl)c(Cl)cc21 | n | n | n | n
N#C/C(=C\c1ccc(N2CCOCC2)cc1)c1nc2ccccc2s1 | n | 39 | n | n
COc1cc(Nc2ncc(C)c(Nc3ccccc3)n2)cc(OC)c1OC | n | 34 | n | n
Brc1ccc(-c2nc(Cc3ccccc3)no2)cc1 | n | n | n | n
Cc1nc2c3ccccc3nc(SCC(=O)Nc3cc(C)[nH]n3)n2n1 | n | 56 | n | n
CCOC(=O)c1ccc(N2NC(=O)/C(=C/c3ccc(C)o3)C2=O)cc1 | n | n | n | n
Cc1ccc(Cn2cnc3ccccc32)cc1 | n | n | n | n
COc1cccc(NC(=S)NC(=O)/C=C/c2ccco2)c1 | n | n | n | n
COc1ccc(OC)c(NC(=O)c2cccc(C(=O)Nc3cc(OC)ccc3OC)c2)c1 | n | n | n | n
O=C(CSc1nc2[nH]ncc2c(=O)n1-c1ccccc1)Nc1ccc(F)c(F)c1 | n | 60.9 | n | n
COc1ccc(C2NC(=O)c3[nH]nc(-c4ccc(C)cc4)c32)c(OC)c1 (stereo unspecified) | n | 44 | n | n
Cc1ccc(C(=O)NC2CCCC2)cc1[N+](=O)[O-] | n | n | n | n
COc1ccc(CNC(=O)c2ccc3c(c2)CC(c2nc4ccc(-c5ccnc(N)n5)cc4[nH]2)CO3)cc1 (stereo unspecified) | 7.5 | n | n | n
CCOc1ccc(C2Nc3ccccc3C(=O)N2c2ccc3ccccc3c2)cc1 (stereo unspecified) | n | 74 | n | n
Cc1cc(C(=O)Nc2cccc(Cn3cc(Cl)cn3)c2)ccc1[N+](=O)[O-] | n | n | n | n
O=C(Nc1ccc(S(=O)(=O)NC(=O)c2ccc(Cl)cc2Cl)cc1)c1ccc(Cl)cc1Cl | n | n | n | n
Cc1ccc(C)c(COc2cccc3ccc(N4CCC(C(N)=O)CC4)nc23)c1 | n | n | n | n
O=C1CC(N2CCCCC2)C(=O)N1c1cc(Cl)cc(Cl)c1 (stereo unspecified) | n | 46 | n | n
O=C(Oc1ccc(NS(=O)(=O)c2ccccc2)c2ccccc12)c1ccccc1 | n | 77 | n | n
Cc1ccc(C(=O)N2CCN3C(=O)[C@H](C)N(C)C(=O)[C@H]3C2)cc1F | n | n | n | n
SMILES | FBW7 activator | TEAD-YAP block | GPR151 activ | MITF inh
COc1cccc(C2C=C(c3cccc(Br)c3)Nc3ncnn32)c1 (stereo unspecified) | n | 39 | n | n
CCCNc1ccnc2c(-c3cccc(C(C)=O)c3)cnn12 | n | n | n | n
CCn1c2ccccc2c2cc(CN3CCN(S(=O)(=O)c4ccc(OC)cc4)CC3)ccc21 | n | n | n | n
Cc1c(NC(=O)CSc2n[nH]c3nc4ccccc4n23)c(=O)n(-c2ccccc2)n1C | n | n | n | n
O=C1CC(c2cccc([N+](=O)[O-])c2)c2c(ccc3ccccc23)N1 (stereo unspecified) | n | 60.6 | n | n
CCOc1cc(/C=C2/NC(=O)NC2=O)c(Br)cc1O | n | 44 | n | n
COc1ccc(NC(=O)c2ccc(C)cc2Cl)cc1 | n | 73 | n | n
Cc1ccc(C(=O)c2oc3ccc(N)cc3c2C)cc1 | n | 54 | n | n
Cc1ccc2nc(-c3ccc(NC(=O)CSc4nnc(N)s4)cc3)sc2c1 | n | 58.8 | n | n
CC1(Cc2cccc(C#N)c2)C(=O)Nc2ccc(F)cc21 (stereo unspecified) | n | n | n | n
Nc1ccc(NC2=C(N3CCCCC3)C(=O)c3ccccc3C2=O)cc1 | n | n | n | n
